High-throughput results: PubChem BioAssay, several laboratories
Shown are actives, neighbours in structure and some others; about 3.3% of the full set was active somewhere.
Calb FLC – C. albicans growth inhibition with fluconazole, primary screen, CaCi-2 strain, Alamar Blue fluorescence; C. albicans CaCi-2 (fluconazole-resistant clinical isolate) + fluconazole, 48 h; growth inhibition, % (no concentration beside the values); 300,000 tested, 0.57% active; AID 1979, 2009;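 active = growth inhibition above about 58% in most replicates, limit read from the data, passing the limit was not always enough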;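 note: all wells also contain fluconazole at 8 µg/ml as a sub-toxic cotreatment; 0% = median of DMSO wells and 100% = median of geldanamycin control wells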
Efflux pump inh – inhibitors of Candida efflux pumps in yeast, primary screen, S. cerevisiae, Nile Red, multiplex. S. cerevisiae Candida pump triplex. inhibition, % at 10 µM. 330,000 tested, 0.44% active. AID 485275, 2010;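 active = plate passing quality check with inhibition over a set limit, or well fluorescence over plate mean plus 4 SD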;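 note: Nile Red retained in pooled yeast measured as flow cytometry median fluorescence; 0% = buffer negative control and 100% = Enniatin B positive control; higher means more Nile Red kept so more efflux inhibition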
KCC2 mod – KCC2 cotransporter modulators, thallium flux, primary screen, cell-based, HEK293 KCC2, FluoZin-2 fluorescence, MLSMR | B-score of Tl+ flux slope (higher = more flux/activation; lower = inhibition) at 10 µM | KCC2 cells, thallium flux FluoZin-2 fluorescence | 190,000 tested, 2.2% active;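 active = thallium flux slope and its plate-corrected score both differing from the plate sample mean at a set confidence after two filtering rounds, in either direction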;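 note: slope of fluorescence scaled to starting intensity during 10 to 20 s after thallium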
PHOSPHO1 block – PubChem AID 1565. Phosphoethanolamine/phosphocholine phosphatase (Homo sapiens), Q8TCT1. recombinant PHOSPHO1, absorbance phosphatase assay. inhibition, % at 13.3 µM. 290,000 tested, 1.1% active; in the data active = inhibition above about 60%
Target sequence (Q8TCT1 whole entry, looked up): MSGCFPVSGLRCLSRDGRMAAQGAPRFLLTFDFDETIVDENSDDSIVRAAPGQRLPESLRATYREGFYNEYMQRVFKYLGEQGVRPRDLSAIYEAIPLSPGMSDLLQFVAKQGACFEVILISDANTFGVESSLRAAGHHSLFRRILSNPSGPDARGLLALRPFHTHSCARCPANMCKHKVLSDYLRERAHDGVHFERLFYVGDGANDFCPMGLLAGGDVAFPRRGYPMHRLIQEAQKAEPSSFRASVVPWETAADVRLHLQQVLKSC
Cardio protect – cardioprotection against H2O2-induced cell death, primary screen, uHTS, H9c2 cells, ATPLite luminescence | protection from H2O2 cell death, % at 20 µM | H9c2 cardiomyocytes, H2O2 injury protection, 2 h | 360,000 tested, 0.63% active;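 active = compounds giving at least 50% protection of heart cells from peroxide-induced death in the single-dose screen, raw or plate-pattern-corrected value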;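 note: 0% = DMSO wells with peroxide and 100% = DMSO wells without peroxide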
Cmpd fluor yeast – flagged as fluorescent in efflux inhibitor counter-screen | shares compounds with Efflux pump inh | fluorescence ratio to DMSO, % at 10 µM | S. cerevisiae AD/pABC3, compound fluorescence, flow cytometry | 1,700 tested, 4% active;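 active = fluorescence ratio to DMSO above its plate's cutoff, the plate mean ratio plus 5 SD, cut at about 210% in these data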;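 note: unstained yeast with no Nile Red so the signal is compound autofluorescence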
CaMdr1 efflux inh – inhibitors of Candida albicans Mdr1 efflux, confirmation, flow cytometry, singleplex, Cherry Pick1 set; S. cerevisiae AD/CaMDR1, Nile Red efflux; inhibition, % at 10 µM; 1,700 tested, 1% active; shares compounds with Efflux pump inh; in the data active = inhibition above about 26%;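 note: 0% = DMSO vehicle and 100% = reference inhibitor; higher means more Nile Red retained so more efflux inhibition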
Cdr2 pump inh – inhibitors of Candida albicans Cdr2 efflux pump, confirmation, S. cerevisiae AD/CaCDR2, flow cytometry, cherry pick 1, singleplex; shares compounds with Efflux pump inh; AID 588520, 2011; Nile Red retention; Nile Red retention ratio vs DMSO, % at 10 µM; 1,700 tested, 4% active; in the data active = Nile Red retention ratio vs DMSO above about 190%;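 note: higher ratio means more blocking of Cdr2 efflux of the dye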
Cdr1 pump inh – inhibitors of Candida albicans Cdr1 efflux pump, confirmation, S. cerevisiae AD/CaCDR1, flow cytometry, cherry pick 1, singleplex; shares compounds with Efflux pump inh; Nile Red efflux; inhibition, % at 10 µM; 1,700 tested, 1% active;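 active = inhibition above the screen-wide mean plus twice its standard deviation, cut at about 32% in these data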
Active calls of the source: *.

`N#Cc1cc(C(=O)c2cc(F)ccc2O)cn(-c2nccs2)c1=O` gave Calb FLC -3, Efflux pump inh 6.7*, KCC2 mod inactive, PHOSPHO1 block -5, Cardio protect -3, Cmpd fluor yeast 210*, CaMdr1 efflux inh 2, Cdr2 pump inh 95 and Cdr1 pump inh 1.
CC(C)(C)C(=O)CSc1ncccn1 was read as Calb FLC -6, Efflux pump inh 0.6*, KCC2 mod 0.61, PHOSPHO1 block -31, Cardio protect -4, Cmpd fluor yeast 95, CaMdr1 efflux inh 0, Cdr2 pump inh 93 and Cdr1 pump inh 0.
For O=C(c1ccoc1)N1CCC2(CC1)Oc1ccc(Cl)cc1C(=O)C21CC(c2ccc(Cl)cc2)=NO1 (centres undefined) the results were Calb FLC 2, Efflux pump inh 0, KCC2 mod 0.8, PHOSPHO1 block 26, Cardio protect 2, Cmpd fluor yeast 103, CaMdr1 efflux inh 0, Cdr2 pump inh 94 and Cdr1 pump inh 0.
Cc1ccc(OCC(=O)NNC(=O)CSc2ncc(C#N)c(N)n2)cc1 was read as Calb FLC -1, Efflux pump inh 18*, KCC2 mod 1.1, PHOSPHO1 block -12, Cardio protect 2, Cmpd fluor yeast 103, CaMdr1 efflux inh 0, Cdr2 pump inh 94 and Cdr1 pump inh 0.
`Cc1ccc(NC(=O)C2C3CCC(O3)C2C(=O)O)c(Br)c1` (centres undefined) gave Calb FLC -5, Efflux pump inh 0 and Cardio protect -6.
For CC(C)(C)CN1C(N)=NC[C@@H]1Cc1ccc(O)cc1 the results were Calb FLC -10, Efflux pump inh 0, KCC2 mod -0.24, PHOSPHO1 block 35, Cardio protect -1, Cmpd fluor yeast 104, CaMdr1 efflux inh 0, Cdr2 pump inh 112 and Cdr1 pump inh 0.
For CC(=O)OCC(OC(C)=O)C(OC(C)=O)C(OC(C)=O)C(=O)Nc1cccc(C)c1 (centres undefined) the results were Calb FLC 3, Efflux pump inh 0, KCC2 mod 0.2, PHOSPHO1 block 5 and Cardio protect 7.
`CC[C@H](C)[C@H](NC(=O)OCc1ccccc1)C(=O)OCC(=O)N1CCN(c2ccc(F)cc2)CC1` gave Cardio protect -8.
COc1ccc2c(c1)OC[C@H]1[C@H]2N2C(=O)c3ccc(C)cc3NC(=O)[C@@]2(C)[C@H]1c1ccccc1 was read as Efflux pump inh 34*, Cardio protect 0, Cmpd fluor yeast 104, CaMdr1 efflux inh 0, Cdr2 pump inh 106 and Cdr1 pump inh 0.
Screening COCC(C)NC(=O)C(C)N1c2cccc3cccc(c23)S1(=O)=O (centres undefined) returned Calb FLC -5, Efflux pump inh 0 and Cardio protect 2.
Screening COc1cc2c(cc1OC)C(=O)N1[C@H]3c4cc(C)ccc4OC[C@@H]3[C@H](c3ccccc3)[C@]1(C)C(=O)N2 returned Efflux pump inh 0, Cardio protect 4, Cmpd fluor yeast 117, CaMdr1 efflux inh 1, Cdr2 pump inh 121 and Cdr1 pump inh 1.
For CCN(CC(=O)Nc1ccc2c(c1)OCCO2)C(=O)c1cc(=O)[nH]c2ccccc12 the results were Efflux pump inh 0 and Cardio protect 13.
For CNC(=O)COC(=O)c1ccccc1NC(=O)c1ccco1 the results were Calb FLC 3, Efflux pump inh 1.2*, KCC2 mod -0.081, PHOSPHO1 block -32, Cardio protect -3, Cmpd fluor yeast 99, CaMdr1 efflux inh 0, Cdr2 pump inh 95 and Cdr1 pump inh 0.
Brc1ccc(-c2csc(NC3=NCCCCC3)n2)cc1 was read as Calb FLC 7, Efflux pump inh 7.6*, KCC2 mod 0.06, PHOSPHO1 block 2, Cardio protect 0, Cmpd fluor yeast 113, CaMdr1 efflux inh 1, Cdr2 pump inh 107 and Cdr1 pump inh 0.
Screening Cc1ccc(CNC(=O)C2CCN(S(=O)(=O)c3ccc(Br)s3)CC2)cc1 returned Calb FLC 1, Efflux pump inh 0, PHOSPHO1 block 28 and Cardio protect 5.
Screening COc1cc(SC)ccc1C(=O)Nc1nccs1 returned Calb FLC 20, Efflux pump inh 1.0*, KCC2 mod -1.8, PHOSPHO1 block 44, Cardio protect -22, Cmpd fluor yeast 108, CaMdr1 efflux inh 0, Cdr2 pump inh 96 and Cdr1 pump inh 0.
Screening COc1ccc(/C=C2\SC(=S)N(CCC(=O)NC3=NCCS3)C2=O)cc1OC returned Calb FLC 2, Efflux pump inh 5.5*, KCC2 mod 0.047, PHOSPHO1 block -17, Cardio protect 2, Cmpd fluor yeast 109, CaMdr1 efflux inh 0, Cdr2 pump inh 110 and Cdr1 pump inh 0.
Screening CCCN(C(=O)COC(=O)CCOc1ccccc1C)c1c(N)n(Cc2ccccc2)c(=O)[nH]c1=O returned Calb FLC -3, Efflux pump inh 0, PHOSPHO1 block 29 and Cardio protect -1.
`CCC1=C(OC(=O)N(CC)CC)N2C(=O)OC(=NCCc3c[nH]c4ccccc34)[C@]2(Cc2ccccc2)[C@H]2C1=CC[C@H]1C(=O)N(CC)C(=O)[C@H]12` gave Calb FLC 56, Efflux pump inh 39*, KCC2 mod -0.6, PHOSPHO1 block 9, Cardio protect 16, Cmpd fluor yeast 106, CaMdr1 efflux inh 0, Cdr2 pump inh 91 and Cdr1 pump inh 0.
Screening Cn1c(N2CCN(C(c3ccccc3)c3ccccc3)CC2)nc2ccccc21 returned Calb FLC 6, Efflux pump inh 0.5*, PHOSPHO1 block 40, Cardio protect 5, Cmpd fluor yeast 99, CaMdr1 efflux inh 0, Cdr2 pump inh 104 and Cdr1 pump inh 0.
Screening COc1cccc(-n2c(CCn3nc(C)c([N+](=O)[O-])c3C)n[nH]c2=S)c1 returned Calb FLC 1, Efflux pump inh 0, KCC2 mod 0.6, PHOSPHO1 block -29 and Cardio protect -2.
`CCN(CC)S(=O)(=O)c1ccc(C(=O)OCC(=O)NCCN2C(=O)CSC2=O)cc1` gave Calb FLC -4, Efflux pump inh 0, KCC2 mod 0.69, PHOSPHO1 block 17, Cardio protect -3, Cmpd fluor yeast 109, CaMdr1 efflux inh 0, Cdr2 pump inh 112 and Cdr1 pump inh 0.
